Results filed as inconclusive are left out. The source made the active and inactive calls. The call rests on the fitted dose curve; in most records, active means well fitted cell-killing curve with a large enough effect; inconclusive means small, poorly fitted or top-dose-only effect, or effect the other way; inactive means flat fitted curve, though single readings scatter.
Assay: Cell Viability - LYMP2-003 (AID 965);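 further: cells exposed to compounds for 24 h before reading; nearly all actives have a fitted effect of over 50% in size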;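 on activity change, negative = cytotoxicity: 0% = DMSO only and full effect = 92 µM tetraoctylammonium bromide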
Conditions: LYMP2-003 lymphoblastoid cell viability; series mostly up to 92.2 µM; activity change, negative = cytotoxicity: at the top concentration
Excerpt: NIH Chemical Genomics Center [NCGC]
NIH Molecular Libraries Screening Centers Network [MLSCN]
National Institutes of Environmental Health Sciences [NIEHS]
National Toxicology Program [NTP]
We have developed a 1536-well cell-based assay for quantitative high throughput screening (qHTS) against a number of cell lines to determine in vitro cytotoxicity of small molecules. This particular assay uses a human lymphoblastoid cell line (LYMP2-003) purchased from Coriell Institute for Medical Research.
NCGC Assay Protocol Summary:
The CellTiter-Glo luminescent cell viability assay (Promega) is a homogeneous method to measure the number of viable cells in culture. The end point readout of this assay is based on quantitation of intracellular ATP, an indicator of metabolic activity, using the luciferase reaction. Luciferase catalyzes the oxidation of beetle Luciferin to oxyluciferin and light in the presence of ATP. The luminescent signal is proportional to amount of ATP present.
Using the CellTiter-Glo luminescent cell viability assay, the amount of cellular ATP was measured in the lymphoblastoid cell line with complete culture medium following compound treatment for 24 hours. The assay was performed in opaque white Kalypsys 1536-well plates. In the screen, tetraoctylammonium bromide was used as positive control. Library compounds were measured for their ability to cause acute toxicity in the cell line, as reflected by a decrease in intracellular ATP levels, in a concentration-dependent manner. […] AC50 values were determined from concentration-response data modeled with the standard Hill equation.
qHTS protocol for CellTiter Glo lymphoblastoid cellular assay
[Step] [Parameter] [Value] [Description]
1. Reagent; 5 uL; 2500 lymphoblastoid cells/well
2. Time; 5 hr; 37 C incubation
4. Controls; 23 nL; Tetraoctylammonium bromide 6.4pM to 92 uM
5. Time; 24 hr; 37 C incubation
6. Reagent; 5 uL; CellTiter Glo reagent
7. Time; 30 min; Room Temperature
8. Detection; Luminescence; Viewlux plate reader
Keywords: cell viability, cytotoxicity, lymphoblastoid cell line, luminescence, NTPHTS, NTPHTS_NCGC, NIEHS, DSSTox, MLSMR, MLSCN, NIH Roadmap, qHTS, NCGC
Potency means the concentration at half of the fitted maximal effect.

Structure (SMILES)	activity change, negative = cytotoxicity	Potency
ClCC(Cl)Cl	18.8% (inactive)	
CCBr	25.2% (inactive)	
Cc1ccc(N)c(C)c1	9.77% (inactive)	
Nc1ccc([N+](=O)[O-])cc1N	-4.08% (inactive)	
CCC[N+](=O)[O-]	18% (inactive)	
S=c1[nH]c2ccccc2[nH]1	3.97% (inactive)	
ClCCOCOCCCl	24.7% (inactive)	
Nc1ccc(Oc2ccc(N)cc2)cc1	1.95% (inactive)	
Nn1cnnc1	22.2% (inactive)	
CCC/C=N/O	21.4% (inactive)	
ClCc1ccccc1	18.1% (inactive)	
CC[N+](=O)[O-]	11.8% (inactive)	
c1ccc2c(c1)CCNC2	-0.184% (inactive)	
CC(=O)NNc1ccccc1	5.33% (inactive)	
C/C=C/CC#N	21.7% (inactive)	
CC(C)(C)OOC(=O)c1ccccc1	-3.34% (inactive)	
Nc1c(Br)cc([N+](=O)[O-])cc1[N+](=O)[O-]	1.55% (inactive)	
CC(C#N)CCC#N (stereo not given)	11.4% (inactive)	
O=c1ccc(=O)[nH][nH]1	13.3% (inactive)	
C(CCOCC1CO1)COCC1CO1 (stereo not given)	-15.6% (inactive)	

Structure (SMILES)	activity change, negative = cytotoxicity	Potency
[O-][Cl+2]([O-])O	28.9% (inactive)	
O=[N+]([O-])c1ccc2c3c(cccc13)CC2	8.14% (inactive)	
Cl/C=C\Cl	1.37% (inactive)	
c1ccc(P(c2ccccc2)c2ccccc2)cc1	2.59% (inactive)	
N#CC(Br)Br	-26.3% (inactive)	
C=CC(=O)OC	4.84% (inactive)	
CCCCCC[N+](=O)[O-]	9.27% (inactive)	
CC(C)OS(C)(=O)=O	-16.3% (inactive)	
ClC=CCl	-11.2% (inactive)	
Cc1cccc(C)c1N	19.4% (inactive)	
Cc1ccc(N=C=O)cc1N=C=O	11.3% (inactive)	
CN1CSC(=S)N(C)C1		31.6 µM (active)
N#CCCC#N	22.1% (inactive)	
ClP(Cl)(Cl)(Cl)Cl	2.51% (inactive)	
Clc1cccc2ccccc12	13.9% (inactive)	
CCCCC#N	-1% (inactive)	
COc1ccc(C=O)cc1	13.6% (inactive)	
Cc1cc(-c2cc(C)c(N)c(C)c2)cc(C)c1N	11.6% (inactive)	
N#C/C=C/C#N		20 µM (active)
C=CC(=O)OCCO		50.1 µM (active)

— PubChem BioAssay (NCATS)
